Screening data deposited in PubChem BioAssay by The Scripps Research Institute Molecular Screening Center.
Sampled rows, rich in hits. Any-hit rate of the full collection: about 4.8%.
ssDAF-12 act = activates DAF-12 receptor from parasite S. stercoralis; HEK293 ssDAF-12/GRIP1 lit1-tk-luc reporter, luminescence; % of 3 µM dafachronic acid response; AID 652126; activation, % at 6.8 µM; 370,000 tested, 1% active;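 active = activation above the mean over all tested compounds plus 3 SD, cut at about 0.9% in these data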;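 note: 0% = DMSO-only wells and 100% = 3 µM delta7-dafachronic acid wells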
SMARCA2 act = increases SMARCA2 function in MMTV reporter cells; MG213 cells, MMTV-luciferase reporter, dexamethasone, overnight; activation, % at 9.1 µM; 370,000 tested, 1% active; in the data active = activation above about 7.8%;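 note: 0% = vehicle wells and 100% = reference activator wells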
DAX1 inh-1 = DAX1 (NR0B1) inhibition, primary screen. inhibition, % at 6.8 µM. HEK293T StAR-luciferase reporter, SF-1/DAX-1 repression relief. 370,000 tested, 1.1% active. AID 652010;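 active = inhibition above the mean over all tested compounds plus 3 SD, cut at about 3.6% in these data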;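 note: 0% = DAX-1 cells with DMSO and 100% = cells lacking DAX-1 with DMSO; higher inhibition means more luminescence from relief of DAX-1 repression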
hcDAF-12 act = activators of H. contortus DAF-12 nuclear receptor | 370,000 tested, 1.4% active | HEK293 hcDAF-12 lit1-tk-luc reporter, luminescence; 0% DMSO, 100% Δ7-dafachronic acid | activation, % at 6.8 µM;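 active = activation above the mean of all tested compounds plus 3 SD, cut at about 5.5% in these data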;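 note: 100% = response to 3 µM Δ7-dafachronic acid high control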
DAX1 inh-2 = inhibits human nuclear receptor DAX1; P51843; HEK293 Gal4-DAX1 luciferase reporter, luminescence; AID 504766; inhibition, % at 6.75 µM; 340,000 tested, 0.99% active;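 active = inhibition above the mean over all tested compounds plus 3 SD, cut at about 4.2% in these data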;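 note: 0% = DAX1-transfected cells with DMSO and 100% = empty-vector control cells with DMSO; inhibition shows as a rise in luminescence from relieved DAX1 repression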
hgDAF-12 ag = agonists of H. glycines DAF-12 nuclear receptor; 370,000 tested, 1.8% active; HEK293 GAL4-hgDAF12 UAS-luciferase reporter, agonist luminescence; normalized to butyrate control; AID 687014; activation, % at 6.8 µM;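 active = activation above a cutoff set at the mean of all screened compounds plus 3 SD, cut at about 10% in these data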;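 note: 0% = DMSO wells and 100% = sodium butyrate wells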
LXRb hcDAF ctr = activates human LXR-beta, counter-screen for hcDAF-12 agonists; shares compounds with hcDAF-12 act; HEK293 Gal4-LXR tk-luc reporter, luminescence, 24 h; normalized: DMSO 0%, positive control 100%; activation, % at 6.8 µM; 3,400 tested, under 10 active; AID 743027;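 active = mean percent activation of the reporter above a cutoff set as the average over tested compounds plus their standard deviation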
Target sequence (P55055 whole entry, looked up, the tested form may be a part): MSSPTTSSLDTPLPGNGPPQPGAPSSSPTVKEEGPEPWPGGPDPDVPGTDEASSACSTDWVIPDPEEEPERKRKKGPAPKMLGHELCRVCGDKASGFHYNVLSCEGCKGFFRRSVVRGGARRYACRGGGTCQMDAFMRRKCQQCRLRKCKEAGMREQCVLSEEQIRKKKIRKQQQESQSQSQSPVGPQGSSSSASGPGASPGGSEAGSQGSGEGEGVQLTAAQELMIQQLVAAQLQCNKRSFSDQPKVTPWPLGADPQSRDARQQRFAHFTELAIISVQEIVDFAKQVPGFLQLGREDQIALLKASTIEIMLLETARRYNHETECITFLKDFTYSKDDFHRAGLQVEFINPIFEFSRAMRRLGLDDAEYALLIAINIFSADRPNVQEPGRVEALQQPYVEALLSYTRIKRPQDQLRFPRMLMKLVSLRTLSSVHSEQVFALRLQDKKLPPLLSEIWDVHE
hcDAF12 conf = confirmation of H. contortus DAF-12 agonists; HEK293 hcDAF-12 lit1-tk-luc reporter, luminescence; % of Δ7-dafachronic acid response; activation, % at 6.8 µM; shares compounds with hcDAF-12 act; AID 743032; 3,400 tested, 61% active;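 active = mean activation across triplicate tests above the threshold derived from the earlier primary screen, cut at about 5.5% in these data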;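 note: 0% = DMSO only wells and 100% = 3 µM Δ7-dafachronic acid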
* marks the source's active call; other numbers are inactive results; . = not tested or not shown.

SMILES	ssDAF-12 act	SMARCA2 act	DAX1 inh-1	hcDAF-12 act	DAX1 inh-2	hgDAF-12 ag	LXRb hcDAF ctr	hcDAF12 conf
COc1ccc(OCc2cc(C(=O)N3CCCC(CO)C3)no2)c2ccccc12 (configuration not stated)	1.4*	3	3	7.8*	1	10	1	9.5*
Cc1cc(N/C=C/C(=O)c2ccc(Br)cc2)no1	0	4	1	2	0	4	.	.
O=C(CSc1nc2ccccc2s1)Nc1cc(S(=O)(=O)N2CCOCC2)ccc1O	0	-2	0	9.7*	1	0	0	5
Cc1ccc(-c2nc(NCc3ccco3)c3ccccc3n2)cc1	0.9*	6	-1	6.6*	1	8	0	5.7*
COc1ccc(C2C(C(=O)Nc3ccc(F)cc3F)CCC(=O)N2c2ccc(OC)cc2)cc1 (configuration not stated)	0	3	-1	-1	.	2	.	.
CCOc1ccc2cc(C3CC(c4ccco4)=NN3S(C)(=O)=O)c(Cl)nc2c1 (configuration not stated)	-1	-2	-1	-1	0	-4	.	.
O=C(COCc1ccccc1)N1CC[C@H]2[C@H](CCCN2Cc2ccccc2)C1	-1	0	0	-2	.	2	.	.
COc1ccc(NC(=O)N2CCC(c3nc4ccc(Cl)cc4[nH]3)CC2)cc1OC	-2	-3	-1	-4	.	0	.	.
Cc1cc2nc(-c3ccccc3)c(Cc3cccc(F)c3)n2c(C)c1Br	0	0	3	4	.	3	.	.
CCN(CC)C(=O)CC[C@@H]1CC[C@]2(CCCN(C(=O)c3cccnc3)C2)O1	-1	-2	0	1	.	-3	.	.
COc1ccccc1C(=O)NNC(=O)c1ccccc1Br	1	1	0	8.4*	1	5	0	2
CC(=O)Nc1sc2c(c1-c1nc3ccccc3s1)CCN(C(C)C)CC2	1.1*	.	.	13*	.	-1	1	15*
O=C(OCc1nc2ccccc2s1)c1cccc(S(=O)(=O)N2CCOCC2)c1	1	4	2	7.7*	2	8	1	9.2*
CSc1ncccc1C(=O)Nc1nc2ccc(S(C)(=O)=O)cc2s1	-1	8	-2	1	-1	5	.	.
O=C(NCCc1ccc(Cl)cc1)c1ccc2c(c1)ncn2C1CCCCC1	-1	-7	-1	-3	.	-1	.	.
Cc1cc(NC(=O)c2ccccc2O)nc(C)n1	0	1	0	7.7*	-1	-2	0	5
Nc1cccc(-c2nc3ccccc3s2)c1	1.4*	2	3	12*	1	13*	1	6.4*
CCOc1ncccc1-c1nc(-c2cccs2)no1	0	2	0	9.8*	2	4	0	9.2*
CN(/N=C/c1c[nH]c2ccccc12)c1cnn(-c2ccc(F)c(Cl)c2)c(=O)c1Cl	1	-1	1	7.2*	-1	3	0	1
O=C1c2ccccc2C(=O)C1c1ccc(Cl)cc1	-1	1	2	3	1	6	.	.
O=C(NC1CCCCCC1)c1ccc(OCC2CCCO2)cc1 (configuration not stated)	0	6	2	9.8*	2	7	1	4
Cc1ccn2c(CN3CCOCC3)c(-c3ccccc3)nc2c1	-1	7	3	1	1	8	.	.
Cc1cc(/C=C2\Cc3ccccc3C2=O)c(C)n1-c1ccccc1	1	-4	1	9.0*	-1	8	0	-1
O=C(NC1CCCCN(Cc2ccc(Cl)cc2)C1=O)c1cccs1 (configuration not stated)	0	-3	0	0	.	-1	.	.
CN/N=C(\Cc1nc2ccccc2[nH]1)c1ccc([N+](=O)[O-])cc1	-1	3	-1	7.0*	0	4	0	7.8*
SMILES	ssDAF-12 act	SMARCA2 act	DAX1 inh-1	hcDAF-12 act	DAX1 inh-2	hgDAF-12 ag	LXRb hcDAF ctr	hcDAF12 conf
CC1(C)CC(=O)c2ccc(OCc3ccc([N+](=O)[O-])cc3)cc2O1	1.2*	3	2	17*	.	10	1	11*
CCN(CC)CCn1c(=N)n(CC(=O)c2ccc(C)cc2)c2ccccc21	1.2*	2	1	8.2*	3	5	0	5
C=CCN1[C@H](C#N)[C@@H](c2ccc(Br)cc2)[C@H]1CO	-1	4	1	0	.	-3	.	.
CN1C(=O)c2cc(NC(=O)c3ccc(F)cc3)ccc2OC[C@H]2O[C@H](CC(=O)NC3CCC3)CC[C@H]21	-1	-2	2	0	.	1	.	.
Cc1cccc2cc3c(nc12)-c1ccccc1C3=O	0	0	1	7.2*	1	2	0	5
Cc1ccc(CNC(=S)N2CCOCC2)cc1	-1	-2	-1	3	1	-2	.	.
O=C(CSCC(=O)N1CCCCC1)Nc1nc(-c2cccs2)cs1	0	-2	0	9.1*	1	6	0	6.0*
C=CCNc1nc(-c2ccc(OC)cc2OC)cs1	0	5	3	8.1*	3	11*	1	8.0*
CN1CCCN(C(=O)CSc2ccccc2)CC1	-1	-2	0	-1	0	0	.	.
N#Cc1c(NC(=O)c2ccc([N+](=O)[O-])o2)sc2c1CCC2	1.0*	6	0	8.1*	-2	7	1	5
Cc1[nH]c2ccccc2c1C(=O)c1c(N)[nH]c(C(=O)c2ccc(Br)cc2)c1-c1ccc(Br)cc1	-1	-4	2	-2	.	9	.	.
COc1ccc(C(=O)/C=C(\Nc2ccc(F)cc2)c2ccc(OC)cc2OC)c(OC)c1	-2	-1	0	0	.	-2	.	.
Cc1oc(-c2ccccc2)nc1C(=O)Nc1nccs1	1	1	2	8.7*	2	6	1	8.5*
CCC(=O)N1CCc2cc(Br)c(S(=O)(=O)N3CCC(C(=O)NCCCOC(C)C)CC3)cc21	0	-3	0	-3	.	2	.	.
Cc1ccnc(NC(=S)NC(=O)/C=C/c2ccccc2)c1	-1	2	0	1	0	2	.	.
C/C(=N/N=C1/NC(=O)CC(C(=O)O)S1)c1ccccc1 (configuration not stated)	-2	0	0	1	3	3	.	.
